Assay [1] concerns Wnt5a (protein binding on small-molecule microarray). Briefly: small molecules binding Wnt5a protein – biophysical, small-molecule microarray, 635/667 nm fluorescence, primary screen (AID 1142).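 Note: fluorescence read at 667 nm with signal to noise per printed feature.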 Conditions: 635 nm fluorescence, higher = more signal.
Assay [2] can be described thus: ATP-based viability of Huh7 replicon cells – cell-based, CellTiter-Glo luminescence, basal, 48 h, cytotoxicity control for HCV replication inhibitor project, primary screen (AID 1143).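 Note: Huh7 hepatoma cells carrying a hepatitis C replication reporter with no stimulus; test concentration not given here.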 Conditions: higher = more signal, called active from +8 up or from −8 down. On the technique in general: In antiviral work, replicon cells carry a viral genome segment that copies itself.

Assay [3] is described as follows: Pseudomonas biofilm growth suppression – PAO1 strain, BacTiter-Glo luminescence, LB-PBS, primary screen (AID 1144). As to conditions: P. aeruginosa PAO1 biofilm, 12 h, higher = more signal.
A short description of assay [4]: basal CRE-LacZ reporter activity in PC12 – cell-based, unstimulated, primary screen (AID 1145). Conditions: no forskolin, luminescence, 4.5 h, higher = more signal, called active from +8 up or from −8 down.
A short description of assay [5]: forskolin-driven CRE-LacZ activity in PC12 – cell-based, CRE-LacZ reporter, forskolin-stimulated, primary screen (AID 1146).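 Note: PC12 cells with 6xCRE LacZ reporter stimulated by forskolin 10 µM; beta-galactosidase reporter signal reflecting CREB driven transcription.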 Conditions: luminescence, 4.5 h, higher = more signal, called active from +8 up or from −8 down.
Assay [6] addresses Streptavidin (Streptomyces avidinii) (UniProt P22629). In words: compounds binding control protein streptavidin – biophysical, small-molecule microarray, 635/667 nm fluorescence, artefact control for SMM compound annotation, primary screen (AID 1147).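 Note: signal reflects streptavidin binding to arrayed compounds as a control protein.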 As to conditions: higher = more signal.
A short description of assay [7]: probe aInhba binding on compound microarray – biochemical, small-molecule microarray, 635/667 nm fluorescence, primary screen (AID 1148).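 Note: score merges 667nm spot fluorescence with signal-to-noise for antibody binding to printed compounds.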 Conditions: higher = more signal.
Assay [8] addresses Torsin-1A (Homo sapiens) (UniProt O14656). In words: TOR1A wild-type binding on microarray – cell lysate, small-molecule microarray, lysate, 635/667 nm, primary screen (AID 1149). Conditions: COS7 hTOR1A-WT lysate, 635 nm fluorescence, higher = more signal.
For assay [9] the target is unchanged. In words: torsin A mutant lysate binding on microarrays – cell lysate, small-molecule microarray, COS7 lysate, 635/667 nm fluorescence, primary screen (AID 1150).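 Note: score pools 667 nm emission and signal to noise measuring lysate protein binding.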 Conditions: COS7 hTOR1A mutant lysate, 635 nm fluorescence, higher = more signal.
Assay [10] concerns Sonic hedgehog protein (Shh). Briefly: Sonic hedgehog microarray binding compounds – biochemical, small-molecule microarray, 635/667 nm fluorescence, primary screen (AID 1151).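 Note: Shh protein binding to compounds spotted on small-molecule microarray slides; score combines spot fluorescence intensity with signal-to-noise across triplicate slides.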 Conditions: 635 nm fluorescence, higher = more signal.
The nature of assay [11]: optical density shifts of acrAB sulA E. coli – strain DRC41, OD650, 48 h, E. coli filamentation inducer project, primary screen (AID 1152).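 Note: E. coli MC1000 strain DRC41 lacking acrAB efflux pump and sulA.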 Conditions: higher = more signal, called active from +8 up or from −8 down.
Assay [12] in a line: probe aLefty1 binding on compound microarray – biochemical, small-molecule microarray, 635/667 nm fluorescence, primary screen (AID 1153).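 Note: score merges spot fluorescence with signal-to-noise ratio from the scanned slide images.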 Conditions: higher = more signal.
A short description of assay [13]: plasmodial surface anion channel blockers, osmotic lysis – cell-based, P. falciparum Indochina, OD700, 1 h, primary screen (AID 1154). Conditions: P. falciparum Indochina infected RBC osmotic lysis, higher = more signal, called active from +8 up or from −8 down.
A short description of assay [14]: plasmodial surface anion channel blockers, osmotic lysis – cell-based, P. falciparum Indochina, OD700, 2 h, primary screen (AID 1155).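 Note: lysis reports solute entry through the parasite surface anion channel PSAC.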 As to conditions: P. falciparum Indochina infected erythrocytes, higher = more signal, called active from +8 up or from −8 down.
Assay [15] can be described thus: changes in parasitized red cell lysis, either direction – P. falciparum Indochina, OD700, 3 h, PSAC antagonist project, primary screen (AID 1156). Conditions: P. falciparum-infected erythrocytes, osmotic lysis, higher = more signal, called active from +8 up or from −8 down.
A short description of assay [16]: plasmodial surface anion channel blockers, osmotic lysis – cell-based, P. falciparum Indochina, OD700, 18 h, primary screen (AID 1157). As to conditions: P. falciparum Indochina infected erythrocytes, osmotic lysis OD700, 18 h; higher = more signal, called active from +8 up or from −8 down.
Assay [17] is described as follows: S6 kinase pathway phospho-S6 level changes – cell-based, A549, cytoblot, luminescence, serum-stimulated, primary screen (AID 1158).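 Note: serum-stimulated A549 lung adenocarcinoma cells; signal is phosphorylated S6 detected by cytoblot immunostaining with HRP secondary.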 Conditions: 5 h, higher = more signal.
In assay [18] the target is NADPH oxidase 2 (Homo sapiens) (UniProt P04839). In words: compounds shifting NOX2 Amplex Red fluorescence – cell-based, HEK293-NOX2, PMA-stimulated, NOX inhibitor project, primary screen (AID 1159). Note: test concentration not given here. Conditions: 45 min, higher = more signal, called active from +8 up or from −8 down.
Sequence of NADPH oxidase 2 (Homo sapiens) (P04839 whole entry, looked up): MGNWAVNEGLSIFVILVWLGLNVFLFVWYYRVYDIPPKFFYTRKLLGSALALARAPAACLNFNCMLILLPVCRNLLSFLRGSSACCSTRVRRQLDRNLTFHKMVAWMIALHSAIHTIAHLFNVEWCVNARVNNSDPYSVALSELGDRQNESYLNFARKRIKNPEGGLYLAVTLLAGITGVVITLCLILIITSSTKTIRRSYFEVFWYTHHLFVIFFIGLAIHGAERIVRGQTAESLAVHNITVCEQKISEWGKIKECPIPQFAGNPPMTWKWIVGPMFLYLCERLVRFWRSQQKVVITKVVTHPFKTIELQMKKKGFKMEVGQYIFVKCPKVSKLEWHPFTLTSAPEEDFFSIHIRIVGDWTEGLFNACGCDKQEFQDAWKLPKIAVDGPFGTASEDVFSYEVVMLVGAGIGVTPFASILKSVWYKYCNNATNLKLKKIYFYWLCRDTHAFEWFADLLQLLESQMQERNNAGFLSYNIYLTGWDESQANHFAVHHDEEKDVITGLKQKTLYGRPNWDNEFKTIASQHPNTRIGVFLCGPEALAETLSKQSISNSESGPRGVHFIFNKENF
Assay [19] deals with NADPH oxidase 4 (Homo sapiens) (UniProt Q9NPH5). Briefly: compounds shifting NOX4 Amplex Red fluorescence – cell-based, HEK293-NOX4, tetracycline-induced, NOX inhibitor project, primary screen (AID 1160). As to conditions: HEK293-NOX4, Amplex Red H2O2 fluorescence, 45 min; higher = more signal, called active from +8 up or from −8 down.
Sequence of NADPH oxidase 4 (Homo sapiens) (Q9NPH5 whole entry, looked up): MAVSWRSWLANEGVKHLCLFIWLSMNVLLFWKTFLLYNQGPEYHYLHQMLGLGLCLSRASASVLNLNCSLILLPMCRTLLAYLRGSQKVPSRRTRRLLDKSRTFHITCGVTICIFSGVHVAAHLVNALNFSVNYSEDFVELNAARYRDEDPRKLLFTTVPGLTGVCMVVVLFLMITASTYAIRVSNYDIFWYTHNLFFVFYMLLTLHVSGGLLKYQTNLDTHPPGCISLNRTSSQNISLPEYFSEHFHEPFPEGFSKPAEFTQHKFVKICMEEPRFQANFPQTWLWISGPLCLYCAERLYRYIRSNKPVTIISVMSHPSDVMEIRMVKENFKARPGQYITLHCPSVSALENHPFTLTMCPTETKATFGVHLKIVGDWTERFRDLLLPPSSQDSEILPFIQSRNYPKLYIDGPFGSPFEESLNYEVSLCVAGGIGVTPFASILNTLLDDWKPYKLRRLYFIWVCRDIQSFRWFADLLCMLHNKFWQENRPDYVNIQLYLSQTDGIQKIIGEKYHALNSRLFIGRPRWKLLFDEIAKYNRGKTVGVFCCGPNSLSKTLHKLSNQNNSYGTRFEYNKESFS
For assay [20], the target named is NADPH oxidase 5 (Homo sapiens) (UniProt Q96PH1). In words: compounds shifting NOX5 Amplex Red fluorescence – cell-based, HEK293-NOX5, NOX inhibitor project, primary screen (AID 1161). Conditions: HEK293-NOX5, ionomycin, 45 min, higher = more signal.
Sequence of NADPH oxidase 5 (Homo sapiens) (Q96PH1 whole entry, looked up): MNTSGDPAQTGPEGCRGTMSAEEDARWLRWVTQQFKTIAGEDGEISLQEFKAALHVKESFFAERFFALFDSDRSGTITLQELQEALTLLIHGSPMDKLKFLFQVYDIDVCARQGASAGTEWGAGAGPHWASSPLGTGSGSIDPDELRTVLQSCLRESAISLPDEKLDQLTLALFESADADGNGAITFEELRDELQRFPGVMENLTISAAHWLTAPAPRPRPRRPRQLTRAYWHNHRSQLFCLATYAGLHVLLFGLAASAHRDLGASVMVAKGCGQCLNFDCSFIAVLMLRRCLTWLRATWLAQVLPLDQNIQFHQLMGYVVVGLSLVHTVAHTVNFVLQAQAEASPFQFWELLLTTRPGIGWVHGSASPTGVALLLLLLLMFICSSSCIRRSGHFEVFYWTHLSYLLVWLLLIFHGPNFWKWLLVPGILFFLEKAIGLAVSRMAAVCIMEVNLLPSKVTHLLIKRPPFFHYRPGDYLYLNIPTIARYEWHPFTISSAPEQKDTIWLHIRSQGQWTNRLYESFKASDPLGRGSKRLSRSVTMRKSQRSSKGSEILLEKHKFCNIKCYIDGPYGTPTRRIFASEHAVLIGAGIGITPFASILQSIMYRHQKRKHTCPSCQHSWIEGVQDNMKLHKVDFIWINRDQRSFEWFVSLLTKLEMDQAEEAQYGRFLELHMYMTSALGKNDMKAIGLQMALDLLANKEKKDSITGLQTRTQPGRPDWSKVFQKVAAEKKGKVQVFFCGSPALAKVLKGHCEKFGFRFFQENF

Composite z-score and z-score data for eight molecules are collected here from PubChem BioAssay.

Activity calls are given as the source filed them. Unless noted, the rule behind the calls is not given here.

Sequence of Streptavidin (Streptomyces avidinii) (P22629 whole entry, looked up): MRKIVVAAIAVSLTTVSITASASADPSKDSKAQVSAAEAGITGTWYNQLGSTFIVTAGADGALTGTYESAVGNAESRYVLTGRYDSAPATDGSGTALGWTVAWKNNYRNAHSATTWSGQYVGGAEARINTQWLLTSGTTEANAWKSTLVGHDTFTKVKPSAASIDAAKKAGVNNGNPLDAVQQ
Sequence of Torsin-1A (Homo sapiens) (O14656 whole entry, looked up): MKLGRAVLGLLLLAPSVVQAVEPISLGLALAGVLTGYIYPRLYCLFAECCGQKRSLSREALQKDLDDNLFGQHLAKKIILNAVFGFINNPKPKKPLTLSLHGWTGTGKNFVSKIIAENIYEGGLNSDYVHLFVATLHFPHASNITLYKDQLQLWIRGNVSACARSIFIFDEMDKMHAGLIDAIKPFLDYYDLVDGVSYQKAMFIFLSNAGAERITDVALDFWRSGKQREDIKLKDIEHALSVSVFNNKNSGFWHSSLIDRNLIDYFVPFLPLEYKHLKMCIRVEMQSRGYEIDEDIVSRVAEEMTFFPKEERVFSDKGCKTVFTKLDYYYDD

For the molecule `CC(=O)OC[C@H]1O[C@H](CCON=C(C)CCN2CCCc3nc(C)c(C)cc32)C=C[C@@H]1OC(C)=O`, the composite z-score is 0.166 in [1]; 0.426 in [6]; 0.0973 in assay [7]; 0.946 in the assay with Torsin-1A (Homo sapiens) [8]; 1.17 in the assay with Torsin-1A (Homo sapiens) [9]; 1 in assay [10]. In addition, the composite z-score in assay [12] was 0.0861. Also, the z-score in assay [2] was 0.271 (inactive); in [3], -0.181 (inactive); in assay [4], 0.322 (inactive); in assay [5] it was 0.469 (inactive); in [11], 0.198 (inactive); in assay [13], 2.13 (inactive). Moreover, the z-score was 1.25 (inactive) in assay [14]; 0.872 (inactive) in assay [15]; 0.489 (inactive) in [16]; -1.17 in [17]; 0.152 (inactive) in [18]; 0.11 (inactive) in assay [19]. Moreover, the z-score in assay [20] amounted to 0.207.

For the molecule `CC(C)=CCCC(C)=CCON=C1C[C@@H](O)[C@@H](O)[C@@H]2[C@@H]3C(=O)N(Cc4ccc5c(c4)OCO5)C(=O)[C@@H]3CC[C@@H]12`, the composite z-score in [1] is -0.0188; in [6], 1.19; in assay [7], -0.0791; in the assay with Torsin-1A (Homo sapiens) [8], 1.01; with Torsin-1A (Homo sapiens) [9] it was 0.606; in [10], 0.816. This molecule returned a composite z-score in [12] of 0.0315. Moreover, the z-score is -0.292 (inactive) in [2]; 0.73 (inactive) in [3]; 0.252 (inactive) in [4]; 0.217 (inactive) in [5]; 0.253 (inactive) in assay [11]; 31.3 (active) in assay [13]. For the same molecule, the z-score in assay [14] was 5.69 (inactive); in assay [15] it was 2.24 (inactive); in assay [16], 1.46 (inactive); in assay [17] it was -0.274; in assay [18] it was -1.3 (inactive); in assay [19], -0.0437 (inactive). The z-score in assay [20] was -2.6.

Regarding `C[C@H]1CC[C@H]2C(=O)OC(COc3ccc(C(C)(C)C)cc3)CN2[C@@H]1c1ccc(Br)cc1` (stereo not given in full), the composite z-score is 0.253 in [1]; 0.468 in assay [6]; -0.176 in assay [7]; 0.213 with Torsin-1A (Homo sapiens) [8]; 0.179 with Torsin-1A (Homo sapiens) [9]; 0.0438 in [10]. Besides, the composite z-score in [12] is -0.103. Besides, the z-score in [2] is -0.259 (inactive); in assay [3] it was -1.12 (inactive); in [4] it was 2.36 (inactive); in [5], -1.04 (inactive); in [11], 0.786 (inactive); in assay [13], 1.39 (inactive). In addition, the z-score is 0.0974 (inactive) in [14]; -1.24 (inactive) in [15]; 0.0011 (inactive) in [16]; 0.0307 in assay [17]; 0.426 (inactive) in [18]; 0.317 (inactive) in assay [19]. Besides, the z-score in assay [20] stood at 0.671.

For the molecule `C[C@H]1CC[C@H]2C(=O)O[C@H](CO)CN2[C@@H]1c1ccc(Br)cc1`, the composite z-score was 0.0217 in assay [1]; 0.0279 in assay [6]; -0.202 in [7]; 0.345 with Torsin-1A (Homo sapiens) [8]; -0.363 with Torsin-1A (Homo sapiens) [9]; -0.0013 in assay [10]. Moreover, the composite z-score in [12] was 0.0012. Also, the z-score was -0.98 (inactive) in assay [2]; -1.38 (inactive) in assay [3]; -0.557 (inactive) in assay [4]; -0.816 (inactive) in [5]; -0.0016 (inactive) in assay [11]; 1.51 (inactive) in assay [13]. For the same molecule, the z-score in [14] was 0.939 (inactive); in assay [15] it was 0.0454 (inactive); in assay [16], 0.49 (inactive); in [17], -0.337; in assay [18], -0.431 (inactive); in assay [19], -0.191 (inactive). Besides, the z-score in [20] was -0.489.

With `CCCCOC(OCCCC)C(O)CSc1ccc2ccccc2c1` (stereo not given), the composite z-score in assay [1] is 0.133; in [6], 0.465; in assay [7], -0.282; with Torsin-1A (Homo sapiens) [8], 0.453; in the assay with Torsin-1A (Homo sapiens) [9] it was -0.0078; in [10], 0.789. The molecule also showed a composite z-score in assay [12] of -0.103. In addition, the z-score in [2] is -0.657 (inactive); in assay [3], -0.315 (inactive); in [4], 1.01 (inactive); in assay [5], 0.257 (inactive); in assay [11] it was 0.278 (inactive); in assay [13], 5.46 (inactive). Besides, the z-score in [14] was 0.667 (inactive); in assay [15], -1.43 (inactive); in assay [16] it was 0.248 (inactive); in [17], -0.455; in [18], -0.28 (inactive); in [19] it was -0.657 (inactive). Further, in assay [20], the z-score was -3.7.

`O=C(NN=C1C[C@@H](O)[C@@H](O)[C@@H]2[C@@H]3C(=O)N(c4ccc(F)cc4F)C(=O)[C@@H]3CC[C@H]12)OCc1ccccc1`: the composite z-score in assay [1] is -0.0874; in assay [6] it was 0.727; in [7] it was -0.101; with Torsin-1A (Homo sapiens) [8], 0.671; in the assay with Torsin-1A (Homo sapiens) [9], 1.13; in assay [10], -0.836. The molecule also returned a composite z-score in assay [12] of 0.207. Besides, the z-score is -0.845 (inactive) in [2]; 0.0604 (inactive) in [3]; -0.299 (inactive) in assay [4]; 0.139 (inactive) in [5]; 0.342 (inactive) in [11]; 10.1 (active) in [13]. The z-score in assay [14] was 1.29 (inactive); in [15], 0.497 (inactive); in assay [16], 0.6 (inactive); in [17], -0.262; in assay [18], 0.317 (inactive); in [19], 1.33 (inactive). Further, in assay [20], the z-score stood at 0.866.

As to `CC(C)=NOC[C@@H](O)[C@H]1O[C@@H]2OC(C)(C)O[C@@H]2[C@H]1O`, the composite z-score in assay [1] was -0.297; in [6], 1.23; in assay [7], 0.333; with Torsin-1A (Homo sapiens) [8], 1.34; in the assay with Torsin-1A (Homo sapiens) [9], 0.0837; in assay [10] it was 0.785. Also, in [12], the composite z-score is -0.0501. The z-score was 0.605 (inactive) in assay [2]; 0.503 (inactive) in assay [3]; -0.473 (inactive) in assay [4]; -0.476 (inactive) in assay [5]; 0.269 (inactive) in assay [11]; 0.0289 (inactive) in assay [13]. Besides, the z-score is 0.0612 (inactive) in assay [14]; -0.0091 (inactive) in assay [15]; 0.269 (inactive) in assay [16]; 0.0226 in [17]; -0.162 (inactive) in assay [18]; -0.514 (inactive) in assay [19]. The z-score in assay [20] worked out at 0.0874.

Turning to `CC=CC1=C(CO)[C@H](O)[C@H]2O[C@H]2[C@@H]1O`, the composite z-score in assay [1] came to 0.0984; in assay [6] it was 0.162; in assay [7], 1.37; in the assay with Torsin-1A (Homo sapiens) [8], 0.587; with Torsin-1A (Homo sapiens) [9], 0.131; in assay [10], 0.875. Moreover, in assay [12], the composite z-score is -0.106. The z-score is -0.0795 (inactive) in [2]; -0.549 (inactive) in assay [3]; -0.525 (inactive) in assay [4]; 1.26 (inactive) in [5]; -0.412 (inactive) in assay [11]; -0.312 (inactive) in assay [13]. The z-score was 0.367 (inactive) in assay [14]; -0.242 (inactive) in assay [15]; 0.172 (inactive) in assay [16]; -0.325 in assay [17]; 0.623 (inactive) in [18]; -0.191 (inactive) in [19]. Moreover, the z-score in assay [20] was 0.109.
